According to PubChem BioAssay AID1159506 (National Center for Advancing Translational Sciences (NCATS), 2015):
Whole data set: some 59,000 sequences, median the read-out near -0.00055, cut for the lowest 2% near -2. This is one part of a sample in which the lowest values are shown more often than they occur.

Test: Identification of proteins required for the processing of the EWS-FLI1 nascent transcript;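 also: robust z of luciferase light less the median z of siRNAs with the same seed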
Conditions: TC32 Ewing sarcoma NR0B1-luc vs CMV-luc (EWS-FLI1 target promoter against control promoter), 48 h; screened at 20 nM (by protocol)
How it was run: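 Genome-wide siRNA screen (Ambion v4.1, three siRNAs per gene, 20 nM final, RNAiMax) in Ewing sarcoma TC32 cells carrying NR0B1-promoter or CMV-promoter luciferase; OneGlo luciferase read 48 h post-transfection. Data normalized, z-score-MAD transformed and seed-adjusted.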

Sequence	seed-corrected z-score
ACAGUGGUGAACGUGAUGC against JPX	-2.26
UGUUGUUUACGUUCGAUUG against ADD3	-0.745
UGGUUUGUCAGCGGGAUUC against MINK1	-2.53
UUAUAUAUCUCCUGGAGCG against AGPAT3	-0.537
UUCGCUGAAAAGAAACUGG against PHRF1	-0.139
UAAGGUAAGAGCCUGUGCU against ZNF177	0.0512
UACAGUUCAUCAAUCGUCA against APOA1BP	0.829
UUAUAAUCUACAUGCUUUC against MRPS18C	0.39
UGAGUUUCCACUUCCAGCC against UBQLN4	-2.2
UACAUCCUCAUUAUAGGUU against ZNRF2	-0.243
UAGAUGUUGACGCCCAUGG against MRPL54	0.63
UACCACAUUACACUCGUCU against NPM3	0.156
UAUUAGACAGAACUCUUGG against TNRC6C	-14.8
AACCAGUUAGAUUAUACGC against ATRNL1	-0.225
AAGCUUUUCGUAGUCCUCA against NMRAL1	0.164
UUGCAAUGCAUGGUGCACC against FAM136A	-1.35
UCAAGAGAAUUCUGUAAUC against C5orf60	-0.0754
UAAGCAACAGGAGCUCAGU against KRT6B	0.507
UUAUAGUAUGCAGGAAUGG against FAM150B	-1.67
UUUCUUAGAUGAGACAUUG against EBLN2	-12.2
UUUGUGAUAGACUUCUUUC against CFAP126	1.14
UCCGUUUUUGAGAAACUUG against PNLDC1	-0.423

Sequence	seed-corrected z-score
AUCUUUAGAACAUCGGUGG against SLC25A14	-0.984
UGAAUGACAUCCACUACCU against OR6K2	1.02
UAUUUGUCCAGGUAUGGUG against ERRFI1	-0.215
UUUGGGACAAGGCACAAGC against PRKCDBP	0.468
UUUGGUGAUAGGGUGCUCG against C5orf60	-3.47
UUAACUGCUAGUGUAUUGG against TCP1	-1.18
AUCUUUCCCAGGUUUUUCG against ZNF669	-2.19
UUCUUUUAUUGCCUCGGGU against KISS1	0.198
AGUCAUAUCAUUUAUAGUG against FOXQ1	-0.473
AUUGUUCCCAUAGAGUUCC against BCL2L1	3.29
AAUACCUCAACAUUGAUCC against LILRA6	0.22
UUGACUAUAAGUGCGUCUC against KMT2E	-2.36
AAAGUGUCUAGCCCUAUGG against MESP1	0.768
UAGGAUUAAAUUAAUCCUC against GNE	-0.0404
UGUUGUCGCAGUGAGGAGC against KIAA0141	-2
UUAUGAUCCAGGUAGAGGA against INHBE	0.817
UUUGGGAAAGUAGCUAUCA against LINC01124	-2.24
UAACGUAUAGCUACAACUC against MED23	0.49
AAAGUAAUAGAAGUGUUUG against MOB3B	0.429
UUGAUAUUUGUGAAUCUCC against FERMT1	-0.474
UUGUUGGACAGUUGAAUCG against SEC62	0.834
UCAGGCUCAACCACCAGCA against ESRRA	-1.16

Sequence	seed-corrected z-score
UGAAGUCGUAGAUCUCACG against PTDSS2	-2.62
UCUUGUCUACUAUCACUGC against PRR13	1.15
UCUUCGUAGAUGACAUUCC against ERO1A	0.442
AUGGGUUCCAGCAACAAUC against TMEM65	0.797
UUGUCAAACAGGACUGAGU against AZIN2	-0.00443
UGAUGUAAAAUCAAAGGUU against KRT6C	0.491
UACUUUCGCCUCCUCAUCC against CCDC89	1.17
UCUUCUCUAAGUCUAGGUC against POM121	0.532
UCACCUACUUCGAUCUUCC against MECOM	-0.295
AACUCUAUCUUGUAAAGGC against ZKSCAN3	0.0258
UACCCAUAUAUUUAAAGCC against PQLC3	0.395
AGAUUGGUCAAAGCCUUUC against ZNF319	-2.3
UUCUCCGUUUCUGUUAUGC against SYCP2L	0.199
UACUUUGUUAUAGGAUCUC against CWC22	-0.653
UCUGUCAUCUUUUUGGGUG against PSMD8	-4.18
UGUGCAUGCACAGAGAAGC against NFE4	-1.58
UCUCCAUAAACAUACAGGC against LACE1	1.68
UUUAGGUAAAUGAACUCUC against ANGPTL2	0.169
UUGGUGGUGAACAUAGGGA against TAL1	-0.201
AAAGACUCCAUAUAGACGG against ROR1	-0.522
AUUGAUAUAAGGAUCAACA against OR5K1	0.45
AAAUUUACCUAUGUUCUUC against PBX1	2.08
